Our source for the growth values is PubChem BioAssay (NCI).

About 83,000 compounds went through this panel and 20% of them were active in at least one assay; those are over-represented in the sample as a whole.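 Each cell line was grown in a 96-well plate and treated with one concentration of compound for 48 hours. Values below 10 were considered active.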 Unmarked numbers belong to inactive results. Calls of active or inactive are those of the source.

Common to all, as to assay: NCI-60 one-dose screen, 48 h (100 = growth as untreated, 0 = no growth, -100 = all killed)
Details in all cases: 10 µM unless noted

Experiment [1] has as its system NCI-H23 lung.
Experiment [2] concerns NCI-H226 lung.
In experiment [3] the test system is NCI-H322M lung.
In experiment [4] the test system is HOP-62 NSCLC.
Experiment [5] deals with NCI-H460 lung.
The test system of experiment [6] is HOP-92 NSCLC.
Experiment [7] concerns NCI-H522 lung.
Experiment [8] deals with A549/ATCC NSCLC.
The test system of experiment [9] is 786-0 renal.
The subject of experiment [10] is COLO 205 colon.
In experiment [11] the test system is DU-145 prostate.
Experiment [12] has as its system K-562 leukemia.
In experiment [13] the test system is MALME-3M melanoma.
Experiment [14] concerns MDA-MB-231 breast.
In experiment [15] the test system is RXF 393 renal.
The subject of experiment [16] is SF-268 CNS.
For experiment [17], the system named is SF-295 CNS.
For experiment [18], the system named is SF-539 CNS.
The test system of experiment [19] is UACC-257 melanoma.
For experiment [20], the system named is M14 melanoma.

For `CCOC(=O)c1c(NC(=O)c2cccc(C(F)(F)F)c2)sc2c3c(ccc12)OCN(C)C3`, the growth in experiment [1] is 83.6%; in experiment [2] it was 77.8%; in experiment [3], 18%; in experiment [4], -87.6% (active); in [5], -75.9% (active); in [6], 15.2%. The growth in experiment [7] was -15% (active); in experiment [8] it was -77.7% (active); in experiment [9], -71.9% (active); in experiment [10], -57.6% (active); in experiment [11] it was -16.8% (active); in [12], -64.1% (active). The growth is -53.9% (active) in experiment [13]; -95.9% (active) in experiment [14]; -91.4% (active) in [15]; -57.3% (active) in experiment [16]; 44.6% in experiment [17]; -0.959% (active) in experiment [18]. The growth in experiment [19] was 30.8%; in experiment [20], -17% (active).

On to `CC1(C)CC[C@]23CC[C@]4(C)[C@H](CC[C@@H]5[C@@]6(C)CC[C@H](N)C(C)(C)[C@@H]6CC[C@]54C)[C@H]2[C@H]1OC3`, for which the growth in experiment [1] is 88.8%; in [2], 96.6%; in experiment [3] it was 93.6%; in experiment [4], 96.1%; in [5] it was -34.8% (active); in [6], 69.3%. In addition, the growth in experiment [7] was 99%; in [8], 24.3%; in [9], -60.4% (active); in experiment [10], -40.4% (active); in [11] it was -25.2% (active); in [12], -31.2% (active). The growth was 109% in experiment [13]; 30.1% in experiment [14]; 38.1% in [15]; 80.9% in experiment [16]; 78% in [17]; 74.1% in experiment [18]. Also, the growth was 98.9% in [19] and 82.8% in [20].

Regarding `Cc1ccc(NC(=O)/C=C/c2ccc(OCCCOc3ccc4c(C)cc(=O)oc4c3)cc2)cc1`, the growth in [1] was 75.1%; in experiment [2], 56.8%; in experiment [3] it was 37.8%; in [4], 48.5%; in experiment [5], 38.8%; in [6], 35.7%. For the same compound, the growth in experiment [7] is 51.9%; in [8], 82.9%; in [9], 44.3%; in experiment [10], 82.2%; in [11], 60.6%; in experiment [12] it was 90.7%. Further, the growth was 44.8% in experiment [13]; 54.6% in experiment [14]; 44.1% in experiment [15]; 39.1% in experiment [16]; 50.1% in experiment [17]; 57.8% in experiment [18]. For the same compound, the growth is 69.8% in [19] and 88.3% in experiment [20].

As for `O=C(CSc1cc[n+](CCCCO)c2ccccc12)n1ccc2ccccc21`, the growth is 95.8% in [1]; 89.6% in [2]; 96.8% in [3]; 91.8% in experiment [4]; 99.2% in experiment [5]; 103% in experiment [6]. Further, the growth in experiment [7] is 99.4%; in [8], 103%; in experiment [9], 108%; in experiment [10], 106%; in experiment [11], 110%; in experiment [12], 98.2%. For the same compound, the growth is 99.7% in experiment [13]; 88.2% in experiment [14]; 107% in experiment [15]; 109% in experiment [16]; 99.7% in [17]; 99.2% in experiment [18]. The growth in experiment [19] is 95.2%; in experiment [20], 96.6%.

On to `N#C/C(=C\c1ccc(-c2ccc(Cl)c(Cl)c2)o1)C(=O)Nc1ncc(Cc2ccc(Cl)cc2)s1`, for which the growth was 38.2% in experiment [1]; 73.6% in experiment [2]; 33% in experiment [3]; 72.1% in experiment [4]; -42.4% (active) in experiment [5]; 81.5% in [6]. Besides, the growth in [7] is 47.1%; in experiment [8], 11.6%; in [9], 11.4%; in experiment [10], 55.8%; in experiment [11], 29.7%; in [12], 52.5%. Moreover, the growth in [13] was 17.2%; in [14], 50%; in experiment [15], 66%; in experiment [16] it was 34.7%; in [17], 20.4%; in [18], 46.7%. Also, the growth was 78.2% in [19] and 21.6% in experiment [20].

For `CN1CCN(c2ccc(Nc3nc(NCCCNS(=O)(=O)c4ccc(Cl)cc4)c4sccc4n3)cc2)CC1`, the growth was 65% in experiment [1]; 99.6% in experiment [2]; 33.7% in experiment [3]; 52.5% in experiment [4]; 7.38% (active) in experiment [5]; 49.4% in experiment [6]. For the same compound, the growth in experiment [7] is -65.8% (active); in experiment [8], 21.9%; in [9] it was -43.2% (active); in experiment [10], -38.3% (active); in [11] it was 30.8%; in [12], 12.5%. For the same compound, the growth was -88.4% (active) in [13]; 9.29% (active) in experiment [14]; -76.7% (active) in experiment [15]; 5.08% (active) in [16]; -68.5% (active) in experiment [17]; -85.3% (active) in experiment [18]. In addition, the growth in experiment [19] was -80.2% (active); in experiment [20], -60.4% (active).

With `O=C(CSc1nc2ccccc2c(=O)n1-c1ccc(Cl)cc1)N/N=C/c1ccc(Oc2ccc(Cl)cc2)cc1`, the growth in experiment [1] was 3.12% (active); in experiment [2] it was 75.6%; in experiment [3], 89.8%; in [4] it was 32.6%; in [5] it was -34.5% (active); in [6], 2.59% (active). For the same compound, the growth in [7] was 20.7%; in experiment [8], 16.5%; in [9], -4.71% (active); in experiment [10], 14.6%; in experiment [11], 13.1%; in [12], 23%. Further, the growth was -39.4% (active) in [13]; 30.4% in [14]; -43.8% (active) in [15]; 55.8% in [16]; 64.7% in experiment [17]; 69.7% in experiment [18]. The growth is 59% in [19] and -39.4% (active) in [20].
